Data: PubChem BioAssay (Tox21)
Records with an inconclusive call do not appear. The source made the active and inactive calls. Unless noted, the call rests on the fitted dose curve.

Experiments:
[1] = Nuclear factor erythroid 2-related factor 2/antioxidant responsive element (Nrf2/ARE) small molecule agonists: qHTS cell viability counter screen in human keratinocytes (AID 1919968; active means well fitted curve in the direction sought with a large enough effect in the repeat runs; an effect the other way counts as inactive or inconclusive; further: nearly all actives have a fitted effect of over 55% in size)
In short: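 CellTiter-Fluor fluorescence, read 1 h after reagent, gave viability in the same wells as the ARE-luciferase assay. KeratinoSens cells (1,500/well) had 23 h compound exposure at 37 C/5% CO2 following 5 h plating.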

[2] = Nuclear factor erythroid 2-related factor 2/antioxidant responsive element (Nrf2/ARE) small molecule agonists: luciferase reporter gene qHTS assay in human keratinocytes (AID 1919969); further: nearly all actives have a fitted effect of over 35% in size
[3] = molecular target: Gonadotropin-releasing hormone receptor (Homo sapiens) (UniProt P30968); assay: Human gonadotropin-releasing hormone receptor (GnRHR) small molecule agonists, calcium flux assay in GnRHR-HEK293 cells (AID 1920063); further: nearly all actives have a fitted effect of over 35% in size
Chain of Gonadotropin-releasing hormone receptor (Homo sapiens) (P30968 whole entry, looked up): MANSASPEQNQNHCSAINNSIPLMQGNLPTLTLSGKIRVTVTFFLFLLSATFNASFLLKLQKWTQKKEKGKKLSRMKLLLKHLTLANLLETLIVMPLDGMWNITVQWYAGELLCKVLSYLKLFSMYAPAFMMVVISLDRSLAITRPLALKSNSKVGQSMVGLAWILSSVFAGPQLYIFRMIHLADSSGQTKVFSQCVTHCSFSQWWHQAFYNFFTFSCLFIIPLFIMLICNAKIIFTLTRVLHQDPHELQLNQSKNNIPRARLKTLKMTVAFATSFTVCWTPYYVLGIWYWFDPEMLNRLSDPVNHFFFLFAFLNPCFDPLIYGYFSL
In short: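 Agonist mode: compounds at 15 concentrations, in triplicate, went onto calcium dye-loaded GnRHR-HEK293 cells. Intracellular calcium was then followed as 480/540 nm fluorescence at 1 s intervals over 3 min.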

[4] = molecular target: KiSS-1 receptor (Homo sapiens) (UniProt Q969F8); assay: Human kisspeptin (KISS1R) small molecule agonists, calcium flux assay in KISS1R-HEK293 cells (AID 1920064; active means well fitted curve in the direction sought with a large enough effect in the repeat runs; an effect the other way counts as inactive or inconclusive)
Chain of KiSS-1 receptor (Homo sapiens) (Q969F8 whole entry, looked up): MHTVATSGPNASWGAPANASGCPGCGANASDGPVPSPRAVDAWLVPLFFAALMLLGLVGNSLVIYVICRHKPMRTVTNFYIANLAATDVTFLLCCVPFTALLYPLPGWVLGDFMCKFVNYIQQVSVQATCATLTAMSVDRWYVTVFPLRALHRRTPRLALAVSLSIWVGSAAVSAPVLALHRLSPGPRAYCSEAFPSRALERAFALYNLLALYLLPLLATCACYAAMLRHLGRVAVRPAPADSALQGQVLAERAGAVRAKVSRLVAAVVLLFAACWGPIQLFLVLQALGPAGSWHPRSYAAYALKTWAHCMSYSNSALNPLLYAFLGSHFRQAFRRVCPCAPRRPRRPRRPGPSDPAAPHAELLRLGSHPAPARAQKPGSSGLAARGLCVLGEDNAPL
In short: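 Agonist mode: intracellular calcium rise tracked at 1 s intervals over 3 min (480/540 nm) immediately after compound addition to dye-loaded KISS1R-HEK293 stable cells. Each compound tested at 15 concentrations in triplicate.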

[5] = G protein-coupled receptor (GPCR) small molecule agonists, calcium flux assay: HEK293 wild type cell line counter screen (AID 1920065)
In short: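 Calcium flux counter screen: compound added in agonist mode at 15 concentrations in triplicate to dye-loaded parental HEK293 cells. Fluorescence (480/540) read kinetically for 3 min; ATP served as positive control.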

[6] = p53 small molecule agonists, cell-based qHTS assay with human liver microsomes: qHTS cell viability counter screen (AID 1963579); further: nearly all actives have a fitted effect of over 45% in size
In short: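 HLM-supplemented (0.5 mg/mL final) and NADPH-supplemented (0.5 mg/mL final) p53RE-bla cultures, 4,000 cells per well, were dosed with compounds in DMSO for 16 h at 37 C; luminescent ATP detection (CellTiter-Glo, 30 min, room temperature) quantified surviving cells.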

[7] = p53 small molecule agonists, cell-based qHTS assay with rat liver microsomes: qHTS cell viability counter screen (AID 1963580); further: nearly all actives have a fitted effect of over 45% in size
In short: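 Counter screen for cytotoxicity under metabolic activation: rat liver microsomes and NADPH, 0.5 mg/mL final each, added with compounds to p53RE-bla HCT-116 cells; 16 h at 37 C, then ATP luminescence read.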

[8] = p53 small molecule agonists, cell-based qHTS assay: qHTS cell viability counter screen (AID 1963581); further: nearly all actives have a fitted effect of over 45% in size
In short: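 Counter screen read by CellTiter-Glo luminescence (ATP content, 30 min at room temperature), run in the same wells as the beta-lactamase reporter read. HCT-116 p53RE-bla cells saw compounds for 16 h at 37 C.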

[9] = molecular target: 5-hydroxytryptamine receptor 2A (Homo sapiens) (UniProt P28223); assay: 5-hydroxytryptamine receptor 2A (HTR2A) small molecule antagonists, cell-based qHTS assay (AID 1963586); further: nearly all actives have a fitted effect of over 45% in size
Chain of 5-hydroxytryptamine receptor 2A (Homo sapiens) (P28223 whole entry, looked up): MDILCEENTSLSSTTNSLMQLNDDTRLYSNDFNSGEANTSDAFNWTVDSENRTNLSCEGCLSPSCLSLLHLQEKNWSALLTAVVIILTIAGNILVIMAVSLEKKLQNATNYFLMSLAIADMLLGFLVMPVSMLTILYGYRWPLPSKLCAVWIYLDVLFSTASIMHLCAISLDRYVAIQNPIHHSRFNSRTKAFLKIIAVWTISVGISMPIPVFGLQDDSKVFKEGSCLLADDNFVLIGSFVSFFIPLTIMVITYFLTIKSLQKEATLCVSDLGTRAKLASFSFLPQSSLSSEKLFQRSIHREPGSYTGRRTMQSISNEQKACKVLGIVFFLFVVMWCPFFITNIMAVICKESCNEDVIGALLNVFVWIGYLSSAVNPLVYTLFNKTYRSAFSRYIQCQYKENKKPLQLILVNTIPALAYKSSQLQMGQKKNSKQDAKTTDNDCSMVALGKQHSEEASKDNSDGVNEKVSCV
In short: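 CHO cells stably expressing human HTR2A were plated for 18 h at 37 C, then loaded with calcium dye for 1 h. Compounds were preincubated 5 min at room temperature before DOI (4 nM solution) was added. Kinetic fluorescence was read for 3 min.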

[10] = molecular target: 5-hydroxytryptamine receptor 2A (Homo sapiens) (UniProt P28223); assay: 5-hydroxytryptamine receptor 2A (HTR2A) small molecule agonists, cell-based qHTS assay (AID 1963587); further: nearly all actives have a fitted effect of over 30% in size
In short: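 HTR2A-CHO cells, plated 18 h at 37 C/5% CO2, dye-loaded 1 h at 37 C; compounds in DMSO added by pin tool (agonist mode). Intracellular calcium flux read as kinetic fluorescence on FDSS over 2 min at 1 s intervals.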

[11] = molecular target: Muscarinic acetylcholine receptor M1 (Homo sapiens) (UniProt P11229); assay: Cholinergic receptor muscarinic 1 (CHRM1) small molecule antagonists, cell-based qHTS assay (AID 1963588); further: nearly all actives have a fitted effect of over 40% in size
Chain of Muscarinic acetylcholine receptor M1 (Homo sapiens) (P11229 whole entry, looked up): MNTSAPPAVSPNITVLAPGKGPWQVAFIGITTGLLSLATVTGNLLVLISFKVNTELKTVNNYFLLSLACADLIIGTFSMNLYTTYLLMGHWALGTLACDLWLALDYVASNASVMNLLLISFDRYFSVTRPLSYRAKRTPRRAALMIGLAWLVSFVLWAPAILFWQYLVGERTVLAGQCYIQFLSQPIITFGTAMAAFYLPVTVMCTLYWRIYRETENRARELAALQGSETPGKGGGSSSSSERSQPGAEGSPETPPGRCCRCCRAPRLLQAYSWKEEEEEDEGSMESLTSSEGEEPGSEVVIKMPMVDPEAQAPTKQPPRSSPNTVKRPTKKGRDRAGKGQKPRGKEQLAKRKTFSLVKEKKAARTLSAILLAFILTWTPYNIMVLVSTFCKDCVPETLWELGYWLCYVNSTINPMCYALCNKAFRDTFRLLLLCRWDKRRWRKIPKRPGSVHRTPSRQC
In short: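 Compounds were tested at 15 concentrations in three independent runs. Dye-loaded CHRM1-CHO cells were exposed 5 min at room temperature before stimulation by acetylcholine added at 50nM. Intracellular calcium was read kinetically on FDSS for 3 min.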

[12] = molecular target: Muscarinic acetylcholine receptor M1 (Homo sapiens) (UniProt P11229); assay: Cholinergic receptor muscarinic 1 (CHRM1) small molecule agonists, cell-based qHTS assay (AID 1963589); further: nearly all actives have a fitted effect of over 35% in size
In short: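 Agonist-mode calcium-flux screen: compounds at 15 concentrations, three independent runs, were pin-transferred onto dye-loaded human CHRM1-CHO cells. Fluorescence was then recorded kinetically every second over minutes.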

[13] = cAMP Responsive Elements (CRE) small molecule agonists, cell-based qHTS assay (AID 1963590)
In short: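 Agonist mode: compound added to CRE-bla HEK 293T cells (2,000/well, 18 h after plating) for 3 h at 37 C/5% CO2. Reporter activity detected via FRET beta-lactamase substrate, 2 h room-temperature loading.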

[14] = molecular target: Beta-2 adrenergic receptor (Homo sapiens) (UniProt P07550); assay: Adrenergic beta2 receptor (ADRB2) small molecule antagonists, cell-based qHTS assay (AID 1963592); further: series mostly up to about 92 µM; nearly all actives have a fitted effect of over 50% in size
Chain of Beta-2 adrenergic receptor (Homo sapiens) (P07550 whole entry, looked up): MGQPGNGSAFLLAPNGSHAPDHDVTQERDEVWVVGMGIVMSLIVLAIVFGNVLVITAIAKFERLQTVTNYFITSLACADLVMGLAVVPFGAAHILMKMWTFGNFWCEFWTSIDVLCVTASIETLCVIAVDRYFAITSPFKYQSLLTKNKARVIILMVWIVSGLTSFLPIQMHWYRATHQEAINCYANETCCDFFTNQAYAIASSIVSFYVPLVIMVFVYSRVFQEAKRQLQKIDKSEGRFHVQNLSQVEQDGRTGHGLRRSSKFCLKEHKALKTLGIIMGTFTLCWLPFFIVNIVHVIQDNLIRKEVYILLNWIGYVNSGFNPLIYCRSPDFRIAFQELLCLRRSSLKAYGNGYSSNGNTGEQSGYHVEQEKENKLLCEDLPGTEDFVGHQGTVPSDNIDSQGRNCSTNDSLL
In short: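 Assay format: CHO-ADRB2 cells, 18-20hr seeding at 37C/5% CO2, then compound plus 1nM isoproterenol agonist mix for 0.5hr RT. Homogeneous time-resolved fluorescence cAMP detection after 1hr, expressed as 665/615 nm ratio.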

[15] = molecular target: Beta-2 adrenergic receptor (Homo sapiens) (UniProt P07550); assay: Adrenergic beta2 receptor (ADRB2) small molecule agonists, cell-based qHTS assay (AID 1963593);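 further: CHO cells stably overexpressing human ADRB2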
In short: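 CHO cells stably over-expressing ADRB2 were plated overnight at 37C, then dosed with compounds plus a stimulation mix containing 100uM IBMX and 25uM Ro-20-1724 for 0.5hr at room temperature. cAMP was measured by HTRF competition, 1hr.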

[16] = molecular target: D(2) dopamine receptor (Homo sapiens) (UniProt P14416); assay: Dopamine D2 receptor (DRD2) small molecule agonists, cell-based qHTS assay (AID 1963594); further: nearly all actives have a fitted effect of over 35% in size
Chain of D(2) dopamine receptor (Homo sapiens) (P14416 whole entry, looked up): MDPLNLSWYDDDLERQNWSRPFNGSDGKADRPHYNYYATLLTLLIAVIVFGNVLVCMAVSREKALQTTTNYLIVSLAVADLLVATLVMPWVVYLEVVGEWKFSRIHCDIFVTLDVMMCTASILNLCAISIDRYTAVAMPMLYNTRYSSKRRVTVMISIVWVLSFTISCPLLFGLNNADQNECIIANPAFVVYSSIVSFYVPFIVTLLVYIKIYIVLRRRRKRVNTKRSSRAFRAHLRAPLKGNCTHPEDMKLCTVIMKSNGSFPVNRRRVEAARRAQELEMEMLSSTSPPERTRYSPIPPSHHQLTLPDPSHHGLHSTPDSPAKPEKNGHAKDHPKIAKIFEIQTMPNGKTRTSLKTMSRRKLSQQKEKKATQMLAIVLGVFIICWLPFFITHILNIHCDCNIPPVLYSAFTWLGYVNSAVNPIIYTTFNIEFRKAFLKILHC
In short: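 HEK293 cells stably expressing DRD2 were cultured 24 h at 37 C, then given Ro20-1724 (0.1 mM final) and compounds for 10 min at room temperature. NKH477 (200nM) was then added for 30 min. cAMP was read by HTRF.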

[17] = molecular target: D(2) dopamine receptor (Homo sapiens) (UniProt P14416); assay: Dopamine D2 receptor (DRD2) small molecule antagonists, cell-based qHTS assay (AID 1963595; active means well fitted inhibition curve with a large enough effect in the signal ratio in the repeat runs, with a control signal flat; the % refers to the signal ratio)
In short: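 Stable D2 receptor HEK293 line, 24 h after seeding. Compound preincubated 10 min, then quinpirole (12 nM) with forskolin analogue NKH477 (200 nM), 30 min, room temperature. Detection by time-resolved FRET of cAMP.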

[18] = cAMP Responsive Elements (CRE) small molecule antagonists, cell-based qHTS assay (AID 1963591; active means well fitted inhibition curve with a large enough effect in the signal ratio in the repeat runs, not every such curve was filed as active; the % refers to the signal ratio)
In short: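 Antagonist mode: compounds are added alongside the adenylyl cyclase activator NKH477 (0.25 uM final) to CRE-bla HEK293T cells for 3 h. LiveBLAzer FRET substrate, 2 h at room temperature, reports bla expression.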
On the % scale 0 is the no-effect control and ±100 the full control effect.

CCC(C)(C)OC
inactive: Potency [1] | Potency [2] | Potency [3] | Potency [4] | Potency [5] | Potency [6] | Potency [7] | Potency [8] | Potency [9] | Potency [10] | Potency [11] | Potency [12] | Potency [13] | Potency [14] | Potency [15] | Potency [16] | Potency [17]

CC(C)Cn1cnc2c1c(=O)n(C)c(=O)n2C
inactive: Potency [1] | Potency [2] | Potency [3] | Potency [4] | Potency [5] | Potency [6] | Potency [7] | Potency [8] | Potency [9] | Potency [10] | Potency [11] | Potency [12] | Potency [13] | Potency [14] | Potency [15] | Potency [17]

Cc1ccc(C(C)OC(=O)C2(C)CCC(C(=O)O)C2(C)C)cc1 (configuration not stated)
inactive: Potency [1] | Potency [2] | Potency [3] | Potency [4] | Potency [5] | Potency [6] | Potency [7] | Potency [8] | Potency [9] | Potency [10] | Potency [11] | Potency [12] | Potency [13] | Potency [14] | Potency [16] | Potency [17]

O=C(OCC(COC(=O)c1cccnc1)(COC(=O)c1cccnc1)COC(=O)c1cccnc1)c1cccnc1
inactive: Potency [1] | Potency [2] | Potency [3] | Potency [4] | Potency [5] | Potency [6] | Potency [7] | Potency [8] | Potency [9] | Potency [10] | Potency [11] | Potency [12] | Potency [13] | Potency [14] | Potency [15] | Potency [16] | Potency [17]

S=C([S-])NCCNC(=S)[S-].[Mn+2]
inactive: Potency [1] | Potency [2] | Potency [3] | Potency [4] | Potency [5] | Potency [6] | Potency [7] | Potency [8] | Potency [9] | Potency [10] | Potency [11] | Potency [12] | Potency [13] | Potency [14] | Potency [15] | Potency [16]

CCCCN1C(=O)c2ccccc2C1=O
inactive: Potency [1] | Potency [2] | Potency [3] | Potency [4] | Potency [5] | Potency [6] | Potency [7] | Potency [8] | Potency [9] | Potency [10] | Potency [11] | Potency [12] | Potency [16] | Potency [17]

C=C(C)C(=O)OCCO
inactive: Potency [1] | Potency [2] | Potency [3] | Potency [4] | Potency [5] | Potency [6] | Potency [7] | Potency [8] | Potency [9] | Potency [10] | Potency [11] | Potency [12] | Potency [13] | Potency [18] | Potency [16] | Potency [17]

CCNC(=O)NCc1cccc(Cl)c1
inactive: Potency [1] | Potency [2] | Potency [3] | Potency [4] | Potency [5] | Potency [6] | Potency [7] | Potency [8] | Potency [9] | Potency [10] | Potency [11] | Potency [12] | Potency [13] | Potency [14] | Potency [16] | Potency [17]

COC(=O)CC(=O)C(C)(C)C
inactive: Potency [1] | Potency [2] | Potency [3] | Potency [4] | Potency [5] | Potency [6] | Potency [7] | Potency [8] | Potency [9] | Potency [10] | Potency [11] | Potency [12] | Potency [18] | Potency [16] | Potency [17]

C[C@@H]1CN(c2c(F)c(F)c3c(=O)c(C(=O)O)cn(C4CC4)c3c2F)C[C@H](C)N1
inactive: activity change, negative = cytotoxicity [1] -4.39% [at 19 µM] | activity, positive = activation [2] 2.76% [at 19 µM] | activity change [3] 0.18% [at 11.8 µM, stronger effect = higher value] | activation [4] -0.0587% [at 15.8 µM] | activation [5] -1.01% [at 11.8 µM] | activity change, negative = cytotoxicity [6] 0.644% [at 13.5 µM] | activity change, negative = cytotoxicity [7] 9.6% [at 13.5 µM] | activity change, negative = cytotoxicity [8] -8.27% [at 13.5 µM] | activity, negative = inhibition [9] 0.835% [at 12.7 µM] | activation [10] -2.83% [at 15.9 µM] | activity, negative = inhibition [11] 7.07% [at 12.6 µM] | activation [12] -1.01% [at 15.8 µM] | activation [13] -2.17% [at 19 µM] | activity change, negative = inhibition [14] -4.7% [at 19 µM] | activation [16] 18.6% [at 19 µM] | activity change, negative = inhibition [17] -0.82% [at 18.9 µM]

O=C(Cl)c1ccc([N+](=O)[O-])cc1
inactive: Potency [1] | Potency [2] | Potency [3] | Potency [4] | Potency [5] | Potency [6] | Potency [7] | Potency [8] | Potency [9] | Potency [10] | Potency [11] | Potency [12] | Potency [13] | Potency [18] | Potency [16] | Potency [17]

CCOC(=O)c1ccc(C#Cc2ccc3c(c2)C(C)(C)CCS3)nc1
inactive: Potency [1] | Potency [2] | Potency [3] | Potency [4] | Potency [5] | Potency [6] | Potency [7] | Potency [8] | Potency [9] | Potency [10] | Potency [11] | Potency [12] | Potency [14] | Potency [16] | Potency [17]

CCOc1ccc2[nH]cc(C(=O)NCc3ccccc3)c(=O)c2n1
inactive: Potency [1] | Potency [2] | Potency [3] | Potency [4] | Potency [5] | Potency [6] | Potency [7] | Potency [8] | Potency [9] | Potency [10] | Potency [11] | Potency [12] | Potency [14] | Potency [15] | Potency [16] | Potency [17]

C/C(C=O)=C\c1ccccc1
inactive: Potency [1] | Potency [2] | Potency [3] | Potency [4] | Potency [5] | Potency [6] | Potency [7] | Potency [8] | Potency [9] | Potency [10] | Potency [11] | Potency [12] | Potency [13] | Potency [18] | Potency [16] | Potency [17]

CC(C)(C)c1cc(CCC(=O)OCC(COC(=O)CCc2cc(C(C)(C)C)c(O)c(C(C)(C)C)c2)(COC(=O)CCc2cc(C(C)(C)C)c(O)c(C(C)(C)C)c2)COC(=O)CCc2cc(C(C)(C)C)c(O)c(C(C)(C)C)c2)cc(C(C)(C)C)c1O
inactive: Potency [1] | Potency [2] | Potency [3] | Potency [4] | Potency [5] | Potency [6] | Potency [7] | Potency [8] | Potency [9] | Potency [10] | Potency [11] | Potency [12] | Potency [18] | Potency [14] | Potency [17]
